EBV LMP1 NFkB – Epstein-Barr LMP1 NF-kappaB reporter inhibition; LMP1-induced NF-kappaB luciferase reporter cells, luminescence; inhibition, % at 12.5 µM; 0.69% of 350,000 active; AID 504558; in the data active = inhibition above about 41%; inconclusive = no clear call, values can overlap the other calls;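 also: 0% = neutral control wells and 100% = reference inhibitor control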
EWS-Fli inh – EWS/Fli transcriptional activity inhibition. A673 NR0B1-luciferase reporter, viability-normalised. inhibition, % at 12.6 µM. 0.67% of 350,000 active. AID 651661;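 active = mean inhibition of at least 50% after viability correction, with every replicate also passing that limit; inconclusive = mean reaches 50% but only one of two replicates passes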;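 also: firefly luciferase signal divided by Alamar Blue viability fluorescence both relative to DMSO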
TWEAK Fn14 block – inhibitors of TWEAK-Fn14 interaction signaling. TWEAK-stimulated Fn14 reporter cells, luciferase luminescence, 8 h. inhibition, % at 10 µM. 2% of 360,000 active; in the data active = inhibition above about 50%
LGR2 inh – Drosophila LGR2 receptor signaling inhibition | HEK293 LGR2, CRE-luciferase, bursicon-stimulated, 4 h | inhibition, % at 9.99 µM | 0.35% of 380,000 active | AID 720647;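 active = drop in luminescence signal, shown as inhibition above about 50% in the replicate tests, limit read from the data, passing the limit was not always enough; inconclusive = probably only some replicates passing the limit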;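 also: agonist challenge used bursicon conditioned medium at about half maximal strength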
TROY NFkB inh – blocks TROY-dependent signaling in reporter cells. Q293 LMP1-TROYcd NF-kB luciferase reporter, 4 h. inhibition, % at 10 µM. 0.98% of 360,000 active;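 active = compounds whose plate-normalised and pattern-corrected inhibition of the luciferase reporter signal at the single screening dose is 50% or more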
* marks the source's active call; other numbers are inactive results; ? = inconclusive; . = not tested or not shown. Compounds with a hit are over-represented: about 2.6% of the library has one in this group of screens.

SMILES | EBV LMP1 NFkB | EWS-Fli inh | TWEAK Fn14 block | LGR2 inh | TROY NFkB inh
CN1CCN(C(c2ccc(F)cc2)c2ccc3cccnc3c2O)CC1 (stereo not drawn) | -11 | . | -8 | . | 20
COc1ccc(COc2cc(-c3cccc(OC)c3)nc3ccc(NC(=O)c4ccc(Cl)cc4)cc23)cc1 | -14 | 57* | -60 | 3 | 7
O=C(O)c1cc2cc(Cl)ccc2[nH]1 | 2 | 0 | 4 | 2 | -3
Cc1ccc(C(=O)N/N=C/c2cccc(OC(=O)/C=C/c3ccco3)c2)cn1 | -3 | -25 | -19 | -5 | -22
Cc1cc(NC(=O)c2ccc3c(c2)C(=O)N(C(C)(C)C)C3=O)no1 | -10 | -24 | -6 | . | -20
CC(C)NC(=O)Nc1ccc2c(c1)C(=O)N([C@@H](C)CO)C[C@H](C)[C@@H](CN(C)C(=O)CCC(F)(F)F)OCCCC[C@H](C)O2 | . | . | . | 13 | .
CCOc1ccc(-c2nnc(-c3ccccc3)o2)cc1 | -2 | . | 81* | . | 34
CC(=O)OC[C@]12CC[C@H]3[C@@](C)(CC[C@H]4C(C)(C)CCC[C@]34C)[C@@H]1CC(C1=CC(=O)OC1O)O2 (stereo partly drawn) | . | 56* | 108* | . | 88*
C[C@H]1CN([C@@H](C)CO)C(=O)c2cc(C3=CCCC3)cnc2O[C@@H]1CN(C)C | . | -12 | . | -5 | .
C[C@H](CO)N1C[C@H](C)[C@@H](CN(C)Cc2ccccn2)Oc2cc(C3=CCCCC3)ccc2S1(=O)=O | . | 11 | . | 2 | .
C[C@H]1CN([C@@H](C)CO)C(=O)c2cccc(NC(=O)Nc3cccc4ccccc34)c2O[C@H]1CN(C)C(=O)NC1CCCCC1 | . | 5 | . | 4 | .
Nc1nc(Nc2ccccc2)nc(NC2CCCCC2)c1[N+](=O)[O-] | -7 | -4 | 32 | 0 | 74*
C[C@@H]1CCCCO[C@H](CN(C)C)[C@H](C)CN([C@H](C)CO)C(=O)c2cc(NS(=O)(=O)c3ccc(F)cc3)ccc2O1 | . | -15 | . | -7 | .
O=C(Nc1ccccc1)C1=C[C@H](C2CCCCC2)C[C@H](OCCCCO)O1 | 5 | -111 | 57* | -42 | 67*
C[C@H](CO)N1C[C@H](C)[C@H](CN(C)C(=O)NC2CCCCC2)Oc2ccc(NC(=O)Nc3ccc(F)cc3)cc2CC1=O | . | -6 | . | 9 | .
CCOC(=O)c1nc(C)nc(Sc2n[nH]c(-c3cc(C(F)(F)F)cc(C(F)(F)F)c3)n2)c1C | -5 | 13 | -41 | . | 59*
COc1ccc(-c2csc(NC(=S)NC(=O)/C=C/c3ccc(C(C)C)cc3)n2)cc1OC | 26 | . | 66* | 10 | 70*
CC1CCN(C(=O)COC(=O)c2ccccc2NCCO)CC1 | 0 | -2 | 1 | -2 | -14
Cn1cnnc1SCC(=O)Nc1ccc(S(=O)(=O)N2CCCC2)cc1 | 2 | 0 | -11 | -6 | 5
COc1ccc(OCc2cc(C(=O)NC3CCOC(C)(C)C3)no2)c2ccccc12 (stereo not drawn) | -25 | . | 61* | -60 | -46
c1ccc(-n2nnc3c(N4CCOCC4)ncnc32)cc1 | 53* | . | 87* | 83* | 43
CC(C)NC(=O)N(C)C[C@@H]1Oc2cc(C#CC3CC3)ccc2S(=O)(=O)N([C@H](C)CO)C[C@@H]1C | . | -3 | . | 5 | .
COc1cc(-c2noc(C)c2C#Cc2ccc(N)cc2)cc(OC)c1OC | 4 | ? | 40 | -15 | 29
Fc1ccc(-c2cnn3c(-c4ccncc4)ccnc23)cc1 | -10 | 19 | 61* | -56 | -8
Cc1cc(C(=O)N/N=C/c2ccc(N(C)C)cc2)c2ccccc2n1 | 0 | 37 | 51* | 14 | 54*
SMILES | EBV LMP1 NFkB | EWS-Fli inh | TWEAK Fn14 block | LGR2 inh | TROY NFkB inh
O=C(OCc1nc2ccccc2s1)[C@@H]1CCCN1S(=O)(=O)c1ccccc1F | 77* | . | -6 | . | 29
CO[C@@H]1CN(C)C(=O)c2ccc(NS(=O)(=O)c3ccccc3C)cc2OC[C@H](C)N(S(C)(=O)=O)C[C@H]1C | . | 3 | . | -8 | .
C[C@@H]1CN([C@@H](C)CO)C(=O)c2cc(NS(=O)(=O)c3ccc(Cl)cc3)ccc2O[C@H]1CN(C)C(=O)Nc1ccccc1 | . | -8 | . | 2 | .
C[C@H]1CN([C@@H](C)CO)C(=O)c2ccccc2-c2ccccc2CO[C@@H]1CN(C)C(=O)C1CC1 | . | -3 | . | -18 | .
COc1ccccc1-c1cc(C(F)(F)F)nc(N2CCCCC2)n1 | -8 | . | -6 | 5 | 4
Nc1ccc(-c2nc3c(Cl)c(N)ccc3[nH]2)cc1 | 4 | . | 61* | . | -22
COc1ccc(Oc2ccc3c(C(F)(F)F)cc(C(F)(F)F)nc3n2)cc1 | 5 | . | 8 | . | 14
N/C(=N\OCc1ccc([N+](=O)[O-])cc1)c1ccccn1 | 73* | . | . | . | .
COc1ccccc1-[n+]1c(C)cc(/C=C2\Sc3ccccc3N2C)cc1C | 52* | 39 | 89* | ? | 82*
CC(C)CC#Cc1cnc2c(c1)C(=O)N([C@@H](C)CO)C[C@@H](C)[C@@H](CN(C)C(=O)C1CCOCC1)O2 | . | -3 | . | -20 | .
COc1ccc(OCc2cc(-c3ccc(Cl)cc3)no2)cc1 | -4 | 46 | 1 | 1 | -13
N/C(=N\OC(=O)c1ccc(Br)o1)c1ccccn1 | 31 | 11 | 60* | 74* | 51*
CCNC(=O)[C@H]1[C@H](CO)[C@H]2Cn3c(ccc(-c4ccc(OC)cc4)c3=O)[C@H]2N1Cc1nccs1 | . | 5 | . | 17 | .
COC(=O)c1ccccc1-n1c(CCC(=O)O)ccc1-c1ccc(F)cc1 | 2 | 4 | 5 | 2 | -17
O=C(C=Cc1ccccn1)c1ccccc1 | 13 | 13 | 82* | ? | 15
Cc1noc(C)c1S(=O)(=O)Nc1ccc2c(c1)C(=O)N([C@H](C)CO)C[C@H](C)[C@@H](CN(C)S(=O)(=O)c1cn(C)cn1)OCCCC[C@@H](C)O2 | . | -4 | . | -6 | .
CN(C)C(=O)C[C@@H]1CC[C@@H](NC(=O)Nc2cccc(F)c2)[C@@H](CO)O1 | . | 5 | . | -5 | .
COCCNC(=O)c1cc2c(c(-c3cccc(-c4cccc(OC)c4)c3)n1)[C@H](CCO)N(S(=O)C(C)(C)C)C2 (stereo partly drawn) | . | 8 | -9 | 13 | 3
Cc1cc(C(=O)Nc2cccc3c2O[C@H](CN(C)S(=O)(=O)c2ccccc2)[C@H](C)CN([C@@H](C)CO)C3=O)n(C)n1 | . | 6 | . | -10 | .
Cc1cc(-c2ccc(C)c(S(=O)(=O)N3CC(=O)Nc4ccccc43)c2)on1 | -4 | -3 | 92* | -16 | -14
Cc1noc(C)c1NC(=O)Nc1cccc2c1O[C@@H](CN(C)S(=O)(=O)c1ccccc1)[C@@H](C)CN([C@H](C)CO)C2=O | . | 2 | . | -11 | .
O=C(C[C@H]1C[C@@H]2c3cc(NS(=O)(=O)c4ccccc4)ccc3O[C@@H]2[C@@H](CO)O1)N1CCCCC1 | . | 0 | . | 13 | .
COc1ccc(N=C2C(=Nc3ccc(OC)cc3)N(c3ccccc3)C(=S)N2C(=O)c2ccc(Cl)cc2)cc1 | 22 | . | 66* | . | 18
COC(=O)C1=C(C)N(Cc2ccc(C(F)(F)F)cc2)C(=NCc2ccc(C(F)(F)F)cc2)NC1c1cccc(F)c1 (stereo not drawn) | . | 57* | . | 9 | .
Cc1ccc(Oc2cc([N+](=O)[O-])cc3c2C(=O)Nc2ccccc2O3)cc1 | 10 | . | 56* | -5 | 6
Cc1nn(Cc2ccc(Cl)c(Cl)c2)c(C)c1NC(=O)c1sc2ccccc2c1Cl | 5 | . | 58* | . | 32
COc1ccccc1CN1CC(C(=O)N2CCC(C(=O)c3ccccc3)CC2)CCC1=O (stereo not drawn) | -5 | -51 | -12 | -9 | -51
Cc1nc2c(C#N)c(C)[nH]n2c(=O)c1Cc1ccccc1 | -3 | 12 | 64* | -1 | 31

Screens: PubChem, several laboratories
